Data on three compounds can be found in PubChem BioAssay AID504809 (National Center for Advancing Translational Sciences (NCATS), 2011).

Structures are written as SMILES. Results filed as inconclusive are left out. Where a call stands in place of a potency, no number is given. Active and inactive are the calls of the source. Calls follow the shape of the dose curve; as a rule, active = well fitted curve in the direction sought with a large enough effect; inconclusive = small, poorly fitted or top-dose-only effect, or another doubt; inactive = no such curve, though single readings can be large or run the other way.

The nature of the experiment: Followup screen for small molecules that induce DNA re-replication in MCF 10A normal breast cells. The note with it: MCF 10A DNA re-replication, Hoechst nuclear intensity, 48 h; series mostly up to 46.1 µM. The source says:
NIH Molecular Libraries Probe Production Network [MLPCN] NIH Chemical Genomics Center [NCGC] MLPCN Grant: Fast Track K99 CA136555 Assay Provider: Melvin DePamphilis, NICHD, NIH Assay Overview Eukaryotic cells normally restrict genome duplication to once per cell division. When this process is aberrant, DNA re-replication occurs when cells reinitiate DNA replication before the first round of replication is complete. DNA re-replication induces the DNA damage response, arrests cell proliferation, and triggers apoptosis. The cell cycle components cyclin A, Cdt-1, Cdc6 and geminin are critical regulators of this process and their misregulation results in DNA re-replication in normal and cancer cells. To identify compounds that induce re-replication in normal cells, an image-based assay was used to measure DNA content of nuclei, as detected by the fluorescent DNA binding dye, Hoechst. Cell nuclei were imaged by a fluorescence scanning plate imager and compounds that induce DNA re-replication were identified by the increase of nuclei with elevated fluorescence intensity.
Assay Protocol Summary For screening, 250 cells in 5 uL/well were dispensed into black clear 1536-well plates (Aurora) using a solenoid-based dispenser. Following transfer of 23 nL compound or DMSO vehicle by a pin tool, the plates were incubated 48 hr at 37 C and 5% CO2. After addition of 1 uL/well Hoescht stain, the plates were incubated 40 min at 37 C, 5% CO2 and total intensity of fluorescent objects (nuclei) were enumerated by an Acumen Explorer Ex3 (TTP LabTech) fluorescence scanning plate imager (405 nm excitation, 500-530 nm emission). Keywords: NIH Roadmap, MLPCN, MLI, MLSMR, qHTS, NCGC, DNA replication, cancer
Consider `CC(C)NP(=O)(NC(C)C)OP(=O)(NC(C)C)NC(C)C`, for which the Potency entry is “inactive”.

On to `NCC#Cc1ccccc1`, for which the Potency result is “inactive”.

As for `COc1cc([C@@H]2c3cc4c(cc3[C@H](O)[C@@H]3COC(=O)[C@H]23)OCO4)cc(OC)c1OC`, the Potency was 26.8 nM (active).
